According to PubChem BioAssay (NCATS):
“And” between values parts separate entries of the source, which are not always exact repeats. Identical values can stand only once. Inconclusive results are not listed. A call without a number means that no potency is given here. The source made the active and inactive calls. The call rests on the fitted dose curve; in most records, active means well fitted curve in the direction sought with a large enough effect; inconclusive means small, poorly fitted or top-dose-only effect, or another doubt; inactive means no such curve, though single readings can be large; an effect the other way counts as inactive or inconclusive.

What was measured:
[1] = Primary qHTS for inhibitors of nuclear receptor binding SET domain protein 2 (NSD2) in an isogenic RCH-ACV NSD2 p.E1099K mutant (9B) (AID 1645876)
[2] = Primary qHTS for inhibitors of nuclear receptor binding SET domain protein 2 (NSD2) in an RCH-ACV wild type WT cells (2C) (AID 1645877)
Further: nearly all actives have a fitted effect of over 70% in size.
Potency means the concentration at half of the fitted maximal effect.

## CC(C)C(=O)Oc1ccc(CO)cc1[C@H](CCN(C(C)C)C(C)C)c1ccccc1
[1]
  Potency: inactive
[2]
  Potency: inactive

## COc1ccc2c(Oc3ccc(NC(=O)c4c(C)n(CC(C)(C)O)n(-c5ccccc5)c4=O)nc3)ccnc2c1
[1]
  Potency: inactive

## O=c1c(O)c(-c2ccc(O)cc2)oc2cc(O)cc(O)c12
[1]
  Potency: 23.5 µM (active)

## COCCOC(=O)C1=C(C)NC2=C(C(=O)CC(c3ccccc3OC)C2)C1c1cccc(O)c1 (centres undefined)
[1]
  Potency: 4.68 µM (active) and 3.65 µM (active)
[2]
  Potency: 3.72 µM (active) and 3.25 µM (active)

## O=C(O)c1ccccc1C(=O)Nc1ccc(-c2ccccc2)cc1
[1]
  Potency: inactive
[2]
  Potency: inactive

## O=C(Nc1cc(Cl)cc2c1[nH]c1cnccc12)c1cccnc1
[1]
  Potency: inactive
[2]
  Potency: inactive

## COc1ccc2cccc(CCNC(C)=O)c2c1
[1]
  Potency: inactive
[2]
  Potency: inactive

## CCS(=O)(=O)N1CC(CC#N)(n2cc(-c3ncnc4[nH]ccc34)cn2)C1
[1]
  Potency: 18.6 µM (active)
[2]
  Potency: 16.6 µM (active)

## CC(C)[C@H](CO)Nc1nc(Nc2ccc(C(=O)O)c(Cl)c2)c2ncn(C(C)C)c2n1
[1]
  Potency: inactive
[2]
  Potency: inactive

## O=C(NC1CCOCC1)c1ccc(-c2cc(-c3cn[nH]c3-c3ccccn3)ccn2)cc1
[1]
  Potency: inactive
[2]
  Potency: inactive

## CC[C@@]1(O)C[C@H](O[C@H]2C[C@H](N(C)C)[C@H](O[C@H]3C[C@H](O)[C@H](O[C@H]4CCC(=O)[C@H](C)O4)[C@H](C)O3)[C@H](C)O2)c2c(cc3c(c2O)C(=O)c2c(O)cccc2C3=O)[C@@H]1C(=O)OC
[1]
  Potency: 2.63 µM (active)
[2]
  Potency: 1.18 µM (active)

## O=c1cc(-c2ccccc2)oc2cc(O)cc(O)c12
[1]
  Potency: 16.6 µM (active)
[2]
  Potency: 16.6 µM (active)

## CC(C)(C)c1cc(C(=O)O)c(NC(=O)Nc2ccc3[nH]ncc3c2)s1
[1]
  Potency: inactive
[2]
  Potency: inactive

## CC(C)C(C)C=CC(C)C1CCC2C3=CC=C4CC(O)CCC4(C)C3CCC21C (centres undefined)
[1]
  Potency: inactive
[2]
  Potency: inactive

## CC(C(=O)O)c1ccc(-c2ccccc2)c(F)c1 (centres undefined)
[1]
  Potency: inactive
[2]
  Potency: inactive

## COc1ccc(-c2coc3cc(O)cc(O)c3c2=O)cc1
[1]
  Potency: 18.6 µM (active)

## Clc1cc(Cl)cc(CNc2ncncc2-c2ccc3c(c2)OCO3)c1
[1]
  Potency: 13.2 µM (active)
[2]
  Potency: 11.8 µM (active)

## Nc1ncnc2ccccc12
[1]
  Potency: inactive
[2]
  Potency: inactive

## CCn1c(C(=O)N(C2CC2)C2CC2)cc2c3c(ncn3C)c(Nc3cc(C)n(C)n3)nc21
[1]
  Potency: 11.5 µM (active) and 16.6 µM (active)

## Oc1ccc(C2CCN(c3ccnc4ccccc34)CC2)cc1O
[1]
  Potency: 13.2 µM (active)
[2]
  Potency: 11.8 µM (active)

## O=C(O)c1ccc(-c2c[nH]c3ncc(-c4ccccc4)cc23)cc1C1CCCC1
[1]
  Potency: inactive
[2]
  Potency: 18.6 µM (active)

## CC1CCC(C(=O)N(c2cc(C#CC(C)(C)C)sc2C(=O)O)C2CCC(O)CC2)CC1 (centres undefined)
[1]
  Potency: 20.9 µM (active)
[2]
  Potency: 16.6 µM (active)

## O=C(O)c1cc(O)c2c(c1)C(=O)c1cccc(O)c1C2=O
[1]
  Potency: inactive
[2]
  Potency: inactive

## NS(=O)(=O)c1ccc(NC2=CC(=O)c3ccccc3C2=O)cc1
[1]
  Potency: inactive
[2]
  Potency: inactive

## COc1cccc([C@@H](C)NCCCc2ccccc2Cl)c1
[1]
  Potency: 18.6 µM (active)
[2]
  Potency: 18.6 µM (active)

## N[C@H](CSC(c1ccccc1)(c1ccccc1)c1ccccc1)C(=O)O
[1]
  Potency: inactive
[2]
  Potency: inactive

## O=C(CCCCCCC(=O)Nc1ccccc1)NO
[1]
  Potency: 94.4 nM (active) and 1.63 µM (active) and 662 nM (active)
[2]
  Potency: 106 nM (active) and 649 nM (active) and 833 nM (active)

## CC(C)=CC[C@@H](O)C1=CC(=O)c2c(O)ccc(O)c2C1=O
[1]
  Potency: 23.5 µM (active)
[2]
  Potency: 20.9 µM (active)

## N#Cc1ccc(NC(=O)Nc2ccccc2Br)c2n[nH]nc12
[1]
  Potency: inactive
[2]
  Potency: inactive

## NC(CO)(CO)CCc1ccc(Sc2cccc(OCc3ccccc3)c2)cc1Cl
[1]
  Potency: 7.42 µM (active)
[2]
  Potency: 7.42 µM (active)

## CC(C)n1cnc2c(NCCCCCCNC(=O)OC(C)(C)C)nc(NCCO)nc21
[1]
  Potency: 14.8 µM (active)
[2]
  Potency: 16.6 µM (active)

## CN(C)Cc1cccc(N=C(c2ccccc2)c2c(O)[nH]c3cc(C(=O)N(C)C)ccc23)c1
[1]
  Potency: 16.6 µM (active)
[2]
  Potency: 14.8 µM (active)

## CC(C)C(=O)Nc1ncc(-c2cc(C(F)F)nn2-c2c(Cl)cccc2Cl)s1
[1]
  Potency: 23 µM (active)
[2]
  Potency: 23 µM (active)

## CCCCCCCCCCCC1=C(O)C(=O)C=C(O)C1=O
[1]
  Potency: inactive
[2]
  Potency: inactive
